Values without a mark were called inactive. Records with an inconclusive call do not appear. Calls of active or inactive are those of the source. Unless noted, calls follow the shape of the dose curve; as a rule, active = well fitted curve in either direction with a large enough effect (not every such curve was filed as active); inconclusive = small, poorly fitted or top-dose-only effect, or another doubt; inactive = flat fitted curve, though single readings scatter.
Tests used:
[1] = AP1 Signaling Pathway (AID 357); settings: ME-180 AP-1-bla reporter, EGF-induced, beta-lactamase ratio, 5 h; at 17.2 µM (top of the series) unless noted;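 also: ME-180 reporter cells stimulated with EGF at its EC50 level; % is scaled to controls: 0 for no effect and ±100 for the full control effect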
Method in brief: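 Modulation of EGF-driven AP-1 transcription was assessed with a beta-lactamase reporter in ME-180 cells. Compound and EC50 EGF were co-incubated 5 hours at 37 °C before 2.5-hour CCF4 loading at room temperature and dual-emission reading.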

[2] = NFAT Signaling Pathway (AID 444); settings: Jurkat NFAT-bla M1, carbachol, beta-lactamase ratio, 5 h; at 17.2 µM (top of the series) unless noted;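 also: carbachol stimulus at about its EC50 of 1 µM final; % is scaled to controls: 0 for no effect and ±100 for the full control effect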
Method in brief: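 Read-out: CCF4 FRET ratio (460 nm/530 nm) after 1 h RT dye loading, used for %activity and AC50 from titration series. Cells: Jurkat NFAT-β-lactamase/M1 line, treated with compound plus 1 uM carbachol for 5 h, 37 °C.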

[3] = Stat Signaling Pathway (AID 446); settings: ME-180 SIE beta-lactamase reporter, IL-6 stimulated, 5 h; at 17.2 µM (top of the series) unless noted;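 also: ME-180 cervical cancer cells given 40 pM IL-6 alongside compound; SIE-controlled beta-lactamase reporter measured as 460/530 nm FRET emission ratio; % is scaled to controls: 0 for no effect and ±100 for the full control effect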
Method in brief: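 Reporter line: ME-180 cervical carcinoma, SIE-beta-lactamase. Treatment: compound with 40 pM IL-6, 5 hrs, 37 C, in low-serum OPTI-MEM with 10 mM HEPES pH 7.3. Detection: 460/530 nm fluorescence.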

[4] = biological target: Glucocorticoid receptor (Homo sapiens) (UniProt P04150); test: GR-GFP Redistribution (AID 450;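 active = compounds whose dose series gives a full or clear partial fitted curve of increased nuclear translocation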; also: potency is read from the fitted curve at half-maximal effect)
Chain of Glucocorticoid receptor (Homo sapiens) (P04150 whole entry, looked up): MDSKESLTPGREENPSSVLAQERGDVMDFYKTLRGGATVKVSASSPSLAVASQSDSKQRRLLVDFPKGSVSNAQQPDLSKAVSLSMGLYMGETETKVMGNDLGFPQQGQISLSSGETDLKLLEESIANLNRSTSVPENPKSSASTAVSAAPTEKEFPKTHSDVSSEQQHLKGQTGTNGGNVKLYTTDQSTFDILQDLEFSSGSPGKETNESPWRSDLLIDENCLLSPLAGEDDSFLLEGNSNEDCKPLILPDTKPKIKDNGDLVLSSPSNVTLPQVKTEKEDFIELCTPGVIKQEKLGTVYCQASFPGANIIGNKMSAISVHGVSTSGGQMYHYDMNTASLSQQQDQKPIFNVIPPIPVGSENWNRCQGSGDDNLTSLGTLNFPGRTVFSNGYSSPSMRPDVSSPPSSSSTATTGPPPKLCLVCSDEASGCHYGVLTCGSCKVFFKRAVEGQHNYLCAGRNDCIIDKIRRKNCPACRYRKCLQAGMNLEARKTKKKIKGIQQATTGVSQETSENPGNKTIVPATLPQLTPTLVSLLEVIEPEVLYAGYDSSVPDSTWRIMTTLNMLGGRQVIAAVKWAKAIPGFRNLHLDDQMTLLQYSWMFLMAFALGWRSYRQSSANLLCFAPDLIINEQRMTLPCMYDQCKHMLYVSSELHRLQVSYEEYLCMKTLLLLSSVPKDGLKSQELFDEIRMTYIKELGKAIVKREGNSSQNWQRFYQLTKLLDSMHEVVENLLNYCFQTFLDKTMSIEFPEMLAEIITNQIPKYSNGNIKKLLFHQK

CN1CCc2c(sc3c2C(=O)NC(c2ccco2)N3)C1 (stereo not given)
activity change, negative = inhibition [1]: -0.778%
activity change, negative = inhibition [2]: -3.54%
activity, negative = inhibition [3]: 23.6%
Potency [4]: > 20.6 µM

C=CCn1c(SCC(=O)c2ccccc2)nnc1-c1ccc2c(c1)OCO2
activity change, negative = inhibition [1]: -7.81%
activity change, negative = inhibition [2]: 16.5%
activity, negative = inhibition [3]: -9.25%
Potency [4]: > 20.6 µM

C=C(Br)Cn1c(CCCC)nc2ccccc21
activity change, negative = inhibition [1]: -12.4%
activity change, negative = inhibition [2]: 1.5%
activity, negative = inhibition [3]: 4.16%
Potency [4]: > 20.6 µM

CCOC(=O)c1c(C)n(C)c2ccc(OC)c(NC(=O)CN3CCN(Cc4ccccc4)CC3)c12
activity change, negative = inhibition [1]: -11%
activity change, negative = inhibition [2]: -8.48%
activity, negative = inhibition [3]: -7.51%
Potency [4]: > 20.6 µM

Cc1cccc(-c2nnc3n2N=C(c2ccc(Br)cc2)CS3)c1
activity change, negative = inhibition [1]: 11.1%
activity change, negative = inhibition [2]: -1.71%
activity, negative = inhibition [3]: 7.64%
Potency [4]: > 20.6 µM

CCOC(=O)NC(Nc1sc2c(c1C(N)=O)CCCC2)(C(=O)OCC)C(F)(F)F (stereo not given)
activity change, negative = inhibition [1]: -6.03%
activity change, negative = inhibition [2]: -0.536%
activity, negative = inhibition [3]: -7.59%
Potency [4]: > 20.6 µM

O=C(Nc1ccc2c(c1)OCCO2)c1ccc(Br)o1
activity change, negative = inhibition [1]: -1.9%
activity change, negative = inhibition [2]: 6.17%
activity, negative = inhibition [3]: 6.03%
Potency [4]: > 20.6 µM

COc1ccc(OC)c(NC(=O)CSc2nnc(-c3ccco3)n2-c2ccc(C(=O)O)cc2)c1
activity change, negative = inhibition [1]: -4.17%
activity change, negative = inhibition [2]: 15.9%
activity, negative = inhibition [3]: -4.38%
Potency [4]: > 20.6 µM

O=C(O)c1cc2cccc(S(=O)(=O)N3CCOCC3)c2cc1O
activity change, negative = inhibition [1]: 7.94%
activity change, negative = inhibition [2]: 0.851%
activity, negative = inhibition [3]: 6.34%
Potency [4]: > 20.6 µM

CCOC(=O)c1[nH]c2ccc(OC)cc2c1NC(=O)CCN1CCCC(C)C1 (stereo not given)
activity change, negative = inhibition [1]: -2.35%
activity change, negative = inhibition [2]: -82.5% (active)
activity, negative = inhibition [3]: 3.31%
Potency [4]: > 20.6 µM

Nc1nc(NC(=O)c2cccs2)nn1-c1ccccc1
activity change, negative = inhibition [1]: 4.21%
activity change, negative = inhibition [2]: 7.64%
activity, negative = inhibition [3]: -0.835%
Potency [4]: > 20.6 µM

Cc1ccc(C2C(C(=O)c3cc4ccccc4o3)=C(O)C(=O)N2CCN(C)C)o1 (stereo not given)
activity change, negative = inhibition [1]: -1.56%
activity change, negative = inhibition [2]: -18.1%
activity, negative = inhibition [3]: -0.311%
Potency [4]: > 20.6 µM

COc1ccc(-c2nc3n(c2Br)CCC3)cc1
activity change, negative = inhibition [1]: -3.45%
activity change, negative = inhibition [2]: 1.51%
activity, negative = inhibition [3]: 0.643%
Potency [4]: > 20.6 µM

O=C(CC(c1ccco1)S(=O)(=O)c1ccccc1)c1ccc(F)cc1 (stereo not given)
activity change, negative = inhibition [1]: -0.192%
activity change, negative = inhibition [2]: -1.61%
activity, negative = inhibition [3]: -7.8%
Potency [4]: > 20.6 µM

COCc1n[nH]c(=S)n1-c1cccc2ccccc12
activity change, negative = inhibition [1]: -1.13%
activity change, negative = inhibition [2]: 1.36%
activity, negative = inhibition [3]: 0.355%
Potency [4]: > 20.6 µM

C[C@]12CC[C@@H]3c4ccc(O[C@@H]5O[C@H](C(=O)O)[C@@H](O)[C@H](O)[C@H]5O)cc4CC[C@H]3[C@@H]1C[C@@H](O)[C@@H]2O
activity change, negative = inhibition [1]: 4.45%
activity change, negative = inhibition [2]: -30%
activity, negative = inhibition [3]: 11.5%
Potency [4]: > 20.6 µM

O=C(Nc1ccc(Cl)cn1)C1CCCN1S(=O)(=O)c1ccccc1 (stereo not given)
activity change, negative = inhibition [1]: -9.31%
activity change, negative = inhibition [2]: -4.11%
activity, negative = inhibition [3]: -6.7%
Potency [4]: > 20.6 µM

N#CC1=C(N)N2C(=C(C#N)C1c1ccccc1)Sc1ccccc12 (stereo not given)
activity change, negative = inhibition [1]: 17.5%
activity change, negative = inhibition [2]: -26.8%
activity, negative = inhibition [3]: 3.71%
Potency [4]: > 20.6 µM

c1ccc(OCc2nn3c(-c4ccco4)nnc3s2)cc1
activity change, negative = inhibition [1]: 27.2%
activity change, negative = inhibition [2]: 1.21%
activity, negative = inhibition [3]: -4.83%
Potency [4]: > 20.6 µM

Fc1ccc(OCCOCCNCC2CCCO2)cc1 (stereo not given)
activity change, negative = inhibition [1]: 12.2%
activity change, negative = inhibition [2]: -14.1%
activity, negative = inhibition [3]: 21.6%
Potency [4]: > 20.6 µM

O=C(O)CC(NCc1ccco1)C(=O)OCCc1ccccc1 (stereo not given)
activity change, negative = inhibition [1]: 2.29%
activity change, negative = inhibition [2]: 5.37%
activity, negative = inhibition [3]: 0.0661%
Potency [4]: > 20.6 µM

Clc1nc(-c2n[nH]nc2Cl)n[nH]1
activity change, negative = inhibition [1]: 14.2%
activity change, negative = inhibition [2]: -2.11%
activity, negative = inhibition [3]: 5.38%
Potency [4]: > 20.6 µM

Cc1cc(C)n(CC2CC(=O)N(c3ccc(Cl)c(Cl)c3)C2=O)n1 (stereo not given)
activity change, negative = inhibition [1]: -14.3%
activity change, negative = inhibition [2]: -11.5%
activity, negative = inhibition [3]: 0.577%
Potency [4]: > 20.6 µM

CCCCCCCC(=O)OCC(=O)[C@@]1(O)CC[C@H]2[C@@H]3CCC4=CC(=O)CC[C@]4(C)[C@H]3[C@@H](O)C[C@@]21C
activity change, negative = inhibition [1]: -9.61%
activity change, negative = inhibition [2]: -28.6%
activity, negative = inhibition [3]: 7.91%
Potency [4]: 0.00571 µM (active)

c1ccc2c(c1)nc(CN1CCOCC1)n1c3ccccc3nc21
activity change, negative = inhibition [1]: 25.2%
activity change, negative = inhibition [2]: 25.2%
activity, negative = inhibition [3]: 14.3%
Potency [4]: > 20.6 µM
